# Results filed as inconclusive are left out. Unmarked numbers belong to inactive results. Calls of active or inactive are those of the source. Calls follow the shape of the dose curve; as a rule, active = well fitted inhibition curve with a large enough effect; inconclusive = small, poorly fitted or top-dose-only effect; inactive = no such curve, though single readings can be large or run the other way.
# Molecular target: Tumor susceptibility gene 101 protein (Homo sapiens) (UniProt Q99816)
# Assay: qHTS Assay for Iinhibitors of HIV-1 Budding by Blocking the Interaction of PTAP/TSG101: Hit Validation in TR assay
# Settings: Tsg101 binding domain + Texas Red-labeled PTAP peptide, fluorescence polarization, 20 min; series mostly up to 57.5 µM; activity change, negative = inhibition: at the top concentration
# Outline: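 Texas Red-PTAP peptide (50 nM) binding to Tsg101 binding domain (10 uM), both final, in pH 7.5 HEPES buffer, read as polarization after 20 min at room temperature; compounds pinned before peptide addition.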
# % is scaled to controls: 0 for no effect and ±100 for the full control effect; potency is read from the fitted curve at half-maximal effect.
# Sequence of Tumor susceptibility gene 101 protein (Homo sapiens) (Q99816 whole entry, looked up): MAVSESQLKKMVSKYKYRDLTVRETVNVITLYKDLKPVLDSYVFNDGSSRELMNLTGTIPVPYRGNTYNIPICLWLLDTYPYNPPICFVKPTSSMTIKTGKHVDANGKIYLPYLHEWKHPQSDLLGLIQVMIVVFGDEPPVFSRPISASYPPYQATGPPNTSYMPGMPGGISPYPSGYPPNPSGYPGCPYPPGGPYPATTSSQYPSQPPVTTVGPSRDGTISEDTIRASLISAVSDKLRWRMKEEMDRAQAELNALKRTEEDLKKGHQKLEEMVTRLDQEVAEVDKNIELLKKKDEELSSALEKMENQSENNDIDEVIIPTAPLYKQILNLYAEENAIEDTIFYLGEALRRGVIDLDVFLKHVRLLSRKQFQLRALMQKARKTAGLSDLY
SMILES,"activity change, negative = inhibition [%]",Potency
COc1ccccc1NC(=O)C(C)OC(=O)C1CC(=O)N(c2ccc3c(c2)OCCO3)C1 (centres undefined),2.66,
O=C1c2ccccc2-c2onc3ccc(NCc4ccco4)c1c23,-15.9,
Cc1ccc(C2C3CN(C(C)C)CC=C3C(C#N)=C(N)C2(C#N)C#N)cc1 (centres undefined),5.49,
Cn1nc([N+](=O)[O-])c(C(C#N)c2nc3ccccc3n2C)c(Cl)c1=O (centres undefined),-9.59,
CCC1CCCCN1C(=O)c1cc2cc(Br)ccc2oc1=O (centres undefined),-6.72,
C=CCn1c(=N)c(S(=O)(=O)c2ccc(C)c(C)c2)cc2c(=O)n3ccccc3nc21,-10.9,
CC1CCCN(c2nc3ccccc3nc2C(C#N)S(=O)(=O)c2ccccc2)C1 (centres undefined),14.5,
N=C1/C(=C/c2coc3ccccc3c2=O)C(=O)N=C2SC(c3ccco3)=NN12,-1.87,
COc1ccc(OC)c2cc3ccccc3cc12,-3.96,
C1=C(c2ccc(-c3ccccc3)cc2)Nc2ncnn2C1c1ccco1 (centres undefined),-22.9,
CCN(CC)c1ccc2cc(-c3nnc(-c4ccncc4)o3)c(=O)oc2c1,14.3,
Cn1cc(/C=C(\C#N)C(=O)Nc2ccccc2O)c2ccccc21,-5.56,
Cc1ccc(N=Cc2c(O)n(-c3nccs3)c(=O)c3ccccc23)c(C)c1,36,
CCNc1ccc2noc3c2c1C(=O)c1ccccc1-3,-63.1,
Cc1cc(C=C2C(=O)c3ccccc3C2=O)c(C)n1-c1ccc(Cl)cc1,-8.23,
O=C1/C(=C/c2ccco2)Oc2c1ccc(O)c2CN1CCCCC1,-10.8,
CC(C)(C)c1ccc(C2C3=C(CCCC3=O)NC3=C2C(=O)c2ccccc23)cc1 (centres undefined),-7.08,
Nc1c(C(=O)O)sc2nc(-c3ccccc3)cc(-c3ccc(Cl)cc3)c12,-8.6,
Cn1c(=O)c(Nc2ccc(Cl)cc2)c2c3c(cccc31)C(=O)c1ccccc1-2,-2.75,
COc1ccc(NC(=O)c2cccc(-c3ccc(O)cc3)c2)cn1,-20.6,

SMILES,"activity change, negative = inhibition [%]",Potency
CCN(CC)c1ccc(/C=C(\C#N)C(=O)c2ccc(Br)cc2)cc1,-13.5,
COc1cc(OC)c(-c2c3cc(O)c(=O)cc-3oc3cc(O)c(O)cc23)cc1OC,-25.9,
COc1cc2c(cc1OC)-c1cc3ccc4c(c3c[n+]1CC2)OCO4,-22.7,
O=C(C1=NN(c2ccccc2)C2C(=O)N(c3ccccc3)C(=O)C12)c1ccccc1 (centres undefined),-19.4,
Cc1ccc(N2C(=O)C3C(C(=O)c4ccccc4)=NN(c4ccccc4)C3C2=O)cc1 (centres undefined),-18.9,
O=C(CC1CC2CCC1C2)NCc1cccs1 (centres undefined),-6.04,
CC(=O)c1cccc(-n2nnnc2SCC(=O)Nc2cc(C)on2)c1,2.31,
COc1cccc2c1C(=O)c1c(O)c3c(c(O)c1C2=O)CC(O)(C(C)=O)CC3OC1CC(O)C(O)C(C)O1 (centres undefined),-16.2,
c1ccc2c(c1)CCCN2Cc1nnnn1CC1CCCO1 (centres undefined),,18.3 µM (active)
CCN(CC)C(=O)[C@H]1CC(CC(=O)NCc2cccc(C(F)(F)F)c2)C(=O)N2CCc3c([nH]c4ccc(OC)cc34)[C@]12C (some centres undefined),25.7,
O=C(NCc1ccc(F)cc1)c1cccc2c1C(=O)c1ccc(N3CCC(Cc4ccccc4)CC3)cc1S2(=O)=O,11.5,
CCN(CC)C(=O)c1sc2nc(-c3cccs3)cc(-c3cccs3)c2c1N,-10.4,
Cc1nc(Cl)c2c(n1)NC1=C(O2)C(=O)CCC1,22,
CCCCNc1c2c3c(cccc3n(C)c1=O)C(=O)c1ccccc1-2,-9.99,
COCCCNC(=O)C(C#N)c1nc2ccccc2nc1N1CCCC1 (centres undefined),25.7,
CC(=O)Nc1ccc2cc3ccc(NC(C)=O)cc3nc2c1,23.2,
O=[N+]([O-])c1ccc(-c2cn3nc(-c4ccccc4)c(-c4ccccc4)nc3n2)cc1,0.23,
Cc1cccc(NC(=S)NCCC(c2ccccc2)c2ccccc2)c1,-2.24,
CN1c2ccc(C=O)c3c(C=O)ccc(c23)N(C)C1(C)C,1.18,

# From PubChem BioAssay AID651599 (National Center for Advancing Translational Sciences (NCATS), 2012)
